PubChem BioAssay (EPA / NIEHS)
Where “and” joins values, the source holds several entries; their conditions need not be identical. Equal values may be shown once. Results filed as inconclusive are left out. Some compounds were tested as several samples or in several runs, with calls that do not always agree. Calls of active or inactive are those of the source. How the source made its calls, unless noted: active means hit-call score of the fitted dose curve at least 0.9, where 1 is the maximum; inactive means score below 0.9.

Columns and labels:
[1] = ATG_TAL_CIS: Attagene CIS-FACTORIAL HepG2 Assay for human TAL Basal Promoter (AID 2282966); details: HepG2 Attagene cis-factorial TAL promoter reporter; actives raise or lower the signal;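 further: background control endpoint measuring basal TAL promoter reporter mRNA not a specific factor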
Method in brief: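 Transiently transfected HepG2 (cis-regulated reporter units), 24 h treatment, mRNA read by fluorescent CE after RT-PCR; bidirectional fit, DMSO baseline.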

[2] = ATG_TGFb_CIS: Attagene CIS-FACTORIAL HepG2 Assay for human Transforming Growth Factor (TGF) (AID 2282967); details: HepG2 Attagene CIS TGFb reporter, mRNA transcription; actives raise or lower the signal
Method in brief: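 Transient MRTU transfection of HepG2 (FuGene 6). Dose 24 h. TriZol RNA, oligo(dT) RT, PCR, 6-FAM primer extension, HpaI cut, CE. Bidirectional fit, DMSO = baseline.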

[3] = ATG_VDRE_CIS: Attagene CIS-FACTORIAL HepG2 Assay for human Vitamin D Receptor Element (VDRE) (AID 2282968); details: HepG2 VDRE cis-reporter transcription, actives raise or lower the signal
Method in brief: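 Measures endogenous factor activity through cis-element-driven reporter transcripts in transiently transfected HepG2. Cells are treated 24 h; reporter mRNA is quantified by RT-PCR and capillary electrophoresis; fitting is bidirectional.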

[4] = target: Estrogen receptor (Homo sapiens) (UniProt P03372); test: ATG_ERa_TRANS: Attagene TRANS-FACTORIAL HepG2 Assay for human Estrogen Receptor alpha (ERa) (AID 2282970; active means hit-call score of the fitted dose curve at least 0.9, where 1 is the maximum); details: HepG2 Attagene TRANS ERa GAL4 reporter, mRNA
Estrogen receptor (Homo sapiens), sequence (P03372 whole entry, looked up, the tested form may be a part): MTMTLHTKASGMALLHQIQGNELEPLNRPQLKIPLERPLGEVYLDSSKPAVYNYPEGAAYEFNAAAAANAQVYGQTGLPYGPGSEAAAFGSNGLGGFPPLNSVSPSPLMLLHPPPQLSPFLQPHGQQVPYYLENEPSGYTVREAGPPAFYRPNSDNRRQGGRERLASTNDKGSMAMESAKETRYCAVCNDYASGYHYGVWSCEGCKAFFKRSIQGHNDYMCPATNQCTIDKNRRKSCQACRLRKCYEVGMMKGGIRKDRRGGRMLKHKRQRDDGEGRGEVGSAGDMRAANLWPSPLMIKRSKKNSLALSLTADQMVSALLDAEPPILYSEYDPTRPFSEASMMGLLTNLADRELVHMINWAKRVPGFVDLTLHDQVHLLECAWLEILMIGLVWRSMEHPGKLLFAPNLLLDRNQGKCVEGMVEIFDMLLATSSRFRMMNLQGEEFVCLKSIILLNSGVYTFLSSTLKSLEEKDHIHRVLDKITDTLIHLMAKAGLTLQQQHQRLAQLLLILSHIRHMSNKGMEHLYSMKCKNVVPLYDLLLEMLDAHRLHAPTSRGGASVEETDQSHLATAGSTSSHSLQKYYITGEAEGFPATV
Method in brief: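 One of 30 multiplexed endpoints from a HepG2 TRANS system, this one reports ERa-Gal4-driven reporter mRNA. Transcripts were quantified 24 hours post-dosing by fluorescent RT-PCR and capillary electrophoresis, with activity scored as induction over DMSO.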

[5] = target: X-box-binding protein 1 (Homo sapiens) (UniProt P17861); test: ATG_Xbp1_CIS: Attagene CIS-FACTORIAL HepG2 Assay for human X-box Binding Protein 1 (XBP1) (AID 2282972); details: HepG2 XBP1 cis-element reporter, Attagene multiplex; actives raise or lower the signal
X-box-binding protein 1 (Homo sapiens), sequence (P17861 whole entry, looked up): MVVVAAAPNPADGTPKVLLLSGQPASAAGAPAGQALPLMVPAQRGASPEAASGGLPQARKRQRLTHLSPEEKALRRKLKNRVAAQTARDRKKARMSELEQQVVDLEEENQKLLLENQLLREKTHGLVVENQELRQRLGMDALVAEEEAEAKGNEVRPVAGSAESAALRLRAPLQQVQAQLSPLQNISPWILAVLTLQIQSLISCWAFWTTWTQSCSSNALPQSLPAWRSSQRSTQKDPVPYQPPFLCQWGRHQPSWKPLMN
Method in brief: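 Reporter transcripts were quantified by RT-PCR with fluorescent primer extension and capillary electrophoresis after 24 h chemical exposure. Cells: transiently transfected HepG2 carrying cis-regulated reporter constructs; data fitted bidirectionally relative to DMSO.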

[6] = target: Glucocorticoid receptor (Homo sapiens) (UniProt P04150); test: ATG_GR_TRANS: Attagene TRANS-FACTORIAL HepG2 Assay for human Glucocorticoid Receptor (GR) (AID 2282978; active means hit-call score of the fitted dose curve at least 0.9, where 1 is the maximum;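 further: activators score as hits since higher reporter transcript over DMSO is fitted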); details: HepG2 Attagene TRANS GR reporter, mRNA transcription
Glucocorticoid receptor (Homo sapiens), sequence (P04150 whole entry, looked up, the tested form may be a part): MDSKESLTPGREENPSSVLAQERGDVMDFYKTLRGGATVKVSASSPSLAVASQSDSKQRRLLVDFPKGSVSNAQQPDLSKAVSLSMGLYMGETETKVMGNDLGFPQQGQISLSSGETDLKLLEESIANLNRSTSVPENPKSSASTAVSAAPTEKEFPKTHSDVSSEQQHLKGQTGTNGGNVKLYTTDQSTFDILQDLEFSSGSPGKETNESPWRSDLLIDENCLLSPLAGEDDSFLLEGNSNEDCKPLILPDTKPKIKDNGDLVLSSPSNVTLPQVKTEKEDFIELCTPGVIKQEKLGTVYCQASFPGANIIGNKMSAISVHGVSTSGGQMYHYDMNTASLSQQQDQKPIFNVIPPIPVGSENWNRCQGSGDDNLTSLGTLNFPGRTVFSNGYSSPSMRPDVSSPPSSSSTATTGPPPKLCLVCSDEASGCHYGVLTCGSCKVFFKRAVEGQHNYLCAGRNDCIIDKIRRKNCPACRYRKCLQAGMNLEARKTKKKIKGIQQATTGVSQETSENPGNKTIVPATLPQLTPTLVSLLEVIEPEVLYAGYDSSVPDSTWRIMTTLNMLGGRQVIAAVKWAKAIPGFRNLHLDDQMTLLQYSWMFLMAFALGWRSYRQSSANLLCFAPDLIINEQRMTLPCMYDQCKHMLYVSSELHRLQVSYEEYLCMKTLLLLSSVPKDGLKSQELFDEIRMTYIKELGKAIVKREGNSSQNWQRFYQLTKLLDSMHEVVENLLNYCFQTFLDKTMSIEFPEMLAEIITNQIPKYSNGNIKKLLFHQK
Method in brief: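 Reporter transcript levels, detected by fluorescence after RT-PCR and capillary electrophoresis, served as the endpoint. HepG2 cells bearing transfected GAL4-UAS reporters responsive to NR-GAL4 chimeras were incubated with compound 24 h; DMSO defined baseline.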

[7] = target: Oxysterols receptor LXR-alpha (Homo sapiens) (UniProt Q13133); test: ATG_LXRa_TRANS: Attagene TRANS-FACTORIAL HepG2 Assay for human Liver X Receptor alpha (LXRa) (AID 2282980; active means hit-call score of the fitted dose curve at least 0.9, where 1 is the maximum); details: HepG2 Attagene TRANS reporter, LXRa transactivation
Oxysterols receptor LXR-alpha (Homo sapiens), sequence (Q13133 whole entry, looked up, the tested form may be a part): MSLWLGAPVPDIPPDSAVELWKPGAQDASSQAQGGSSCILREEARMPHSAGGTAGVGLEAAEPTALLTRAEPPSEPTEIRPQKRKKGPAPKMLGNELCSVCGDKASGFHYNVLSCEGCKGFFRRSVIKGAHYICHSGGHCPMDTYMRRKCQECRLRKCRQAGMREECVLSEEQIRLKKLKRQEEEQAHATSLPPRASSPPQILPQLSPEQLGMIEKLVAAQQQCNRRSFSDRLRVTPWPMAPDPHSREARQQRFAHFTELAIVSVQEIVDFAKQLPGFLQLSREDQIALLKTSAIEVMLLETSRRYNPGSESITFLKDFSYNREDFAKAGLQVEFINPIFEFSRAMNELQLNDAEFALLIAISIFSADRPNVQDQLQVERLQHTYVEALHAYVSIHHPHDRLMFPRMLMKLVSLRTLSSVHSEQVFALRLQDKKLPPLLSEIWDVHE
Method in brief: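 HepG2 cells were transiently transfected with multiplexed reporter units driven by chimeric LXRa–GAL4 fusion proteins, then dosed for 24 h. Reporter mRNA was quantified by RT-PCR, fluorescent labelling and capillary electrophoresis; gain of signal fitted against DMSO baseline.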

[8] = target: Oxysterols receptor LXR-beta (Homo sapiens) (UniProt P55055); test: ATG_LXRb_TRANS: Attagene TRANS-FACTORIAL HepG2 Assay for human Liver X Receptor beta (LXRb) (AID 2282981; active means hit-call score of the fitted dose curve at least 0.9, where 1 is the maximum); details: HepG2 Attagene TRANS GAL4-LXRb reporter, mRNA
Oxysterols receptor LXR-beta (Homo sapiens), sequence (P55055 whole entry, looked up, the tested form may be a part): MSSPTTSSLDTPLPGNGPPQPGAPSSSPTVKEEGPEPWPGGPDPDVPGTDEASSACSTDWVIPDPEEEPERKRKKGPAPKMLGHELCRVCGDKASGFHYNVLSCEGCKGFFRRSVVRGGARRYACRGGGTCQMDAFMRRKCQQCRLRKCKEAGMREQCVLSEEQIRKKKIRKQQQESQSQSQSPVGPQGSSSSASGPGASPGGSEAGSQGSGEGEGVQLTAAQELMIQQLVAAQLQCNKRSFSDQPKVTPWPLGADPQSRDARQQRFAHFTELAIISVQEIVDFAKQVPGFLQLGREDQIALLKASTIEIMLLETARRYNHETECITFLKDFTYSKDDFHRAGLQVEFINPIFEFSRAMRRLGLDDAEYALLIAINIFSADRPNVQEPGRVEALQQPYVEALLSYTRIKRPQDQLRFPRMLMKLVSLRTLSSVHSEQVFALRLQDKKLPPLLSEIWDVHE
Method in brief: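 After 24 h of chemical treatment, transfected HepG2 cells yield total RNA; reporter cDNA is PCR-amplified, FAM-labelled, HpaI-cut and run on capillary electrophoresis. Signal reflects chimeric LXRb-Gal4 activity on GAL4-UAS reporters.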

[9] = target: Hepatocyte nuclear factor 4-alpha (Homo sapiens) (UniProt P41235); test: ATG_HNF4a_TRANS: Attagene TRANS-FACTORIAL HepG2 Assay for human Hepatocyte Nuclear Factor 4 alpha (HNF4a) (AID 2282982; active means hit-call score of the fitted dose curve at least 0.9, where 1 is the maximum); details: HepG2 HNF4a transactivation reporter, mRNA readout
Method in brief: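 Multiplexed reporter assay: transfected HepG2, 24 h exposure, total RNA → oligo(dT) RT → PCR → 6-FAM extension → HpaI digest → CE fluorescence. DMSO = negative control.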

[10] = ATG_M_06_TRANS: Attagene TRANS-FACTORIAL HepG2 Assay for M06 Transcription Factor (Internal Marker) (AID 2282983; active means hit-call score of the fitted dose curve at least 0.9, where 1 is the maximum); details: HepG2 Attagene TRANS M06 internal marker reporter
Method in brief: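 In this multiplexed HepG2 system, compounds are incubated 24 h with cells carrying GAL4-UAS reporter units. Reporter RNA is amplified and resolved by capillary electrophoresis, and induction is scored against DMSO.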

[11] = ATG_M_32_TRANS: Attagene TRANS-FACTORIAL HepG2 Assay for M32 Transcription Factor (Internal Marker) (AID 2282984; active means hit-call score of the fitted dose curve at least 0.9, where 1 is the maximum;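 further: transcript level of a background control reporter unit measured by RT-PCR and capillary electrophoresis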); details: HepG2 Attagene TRANS M32 internal marker reporter
Method in brief: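 Cell-based TRANS-format assay in HepG2: exogenous chimeric GAL4 reporter units transiently expressed, compounds applied 24 h. Reporter mRNA detected by RT-PCR plus capillary electrophoresis; this readout is an internal background marker.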

[12] = target: Transcriptional activator Myb (Homo sapiens) (UniProt P10242); test: ATG_Myb_CIS: Attagene CIS-FACTORIAL HepG2 Assay for human Myeloblastosis (Myb) Proto-Oncogene Transcription Factor (AID 2282986); details: HepG2 Attagene CIS-FACTORIAL Myb reporter transcription; actives raise or lower the signal
Transcriptional activator Myb (Homo sapiens), sequence (P10242 whole entry, looked up): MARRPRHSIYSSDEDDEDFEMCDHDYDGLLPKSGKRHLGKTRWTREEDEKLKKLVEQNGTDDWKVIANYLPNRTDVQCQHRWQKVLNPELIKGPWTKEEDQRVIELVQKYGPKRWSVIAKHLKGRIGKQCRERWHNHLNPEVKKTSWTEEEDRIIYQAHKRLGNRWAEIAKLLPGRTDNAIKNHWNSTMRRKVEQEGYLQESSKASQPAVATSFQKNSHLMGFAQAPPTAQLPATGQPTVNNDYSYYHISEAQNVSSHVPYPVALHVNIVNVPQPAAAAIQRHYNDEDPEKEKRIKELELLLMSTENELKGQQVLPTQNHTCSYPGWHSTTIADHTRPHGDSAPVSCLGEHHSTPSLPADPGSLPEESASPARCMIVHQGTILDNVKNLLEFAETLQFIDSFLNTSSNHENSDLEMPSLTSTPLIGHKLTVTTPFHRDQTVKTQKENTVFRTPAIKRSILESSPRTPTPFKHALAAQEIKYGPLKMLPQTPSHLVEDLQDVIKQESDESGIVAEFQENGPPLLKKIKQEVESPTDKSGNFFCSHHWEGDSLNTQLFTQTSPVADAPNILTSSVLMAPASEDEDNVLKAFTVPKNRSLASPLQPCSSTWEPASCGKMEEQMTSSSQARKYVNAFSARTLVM
Method in brief: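 Transiently transfected HepG2 cells, treated 24 h. Reporter mRNA quantified by RT-PCR/capillary electrophoresis; bidirectional fit relative to DMSO.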

[13] = target: Nuclear respiratory factor 1 (Homo sapiens) (UniProt Q16656); test: ATG_NRF1_CIS: Attagene CIS-FACTORIAL HepG2 Assay for human Nuclear Respiratory Factor 1 (NRF1) Orphan Gene (AID 2282987); details: HepG2 NRF1 cis-element reporter, Attagene multiplex; actives raise or lower the signal
Nuclear respiratory factor 1 (Homo sapiens), sequence (Q16656 whole entry, looked up, the tested form may be a part): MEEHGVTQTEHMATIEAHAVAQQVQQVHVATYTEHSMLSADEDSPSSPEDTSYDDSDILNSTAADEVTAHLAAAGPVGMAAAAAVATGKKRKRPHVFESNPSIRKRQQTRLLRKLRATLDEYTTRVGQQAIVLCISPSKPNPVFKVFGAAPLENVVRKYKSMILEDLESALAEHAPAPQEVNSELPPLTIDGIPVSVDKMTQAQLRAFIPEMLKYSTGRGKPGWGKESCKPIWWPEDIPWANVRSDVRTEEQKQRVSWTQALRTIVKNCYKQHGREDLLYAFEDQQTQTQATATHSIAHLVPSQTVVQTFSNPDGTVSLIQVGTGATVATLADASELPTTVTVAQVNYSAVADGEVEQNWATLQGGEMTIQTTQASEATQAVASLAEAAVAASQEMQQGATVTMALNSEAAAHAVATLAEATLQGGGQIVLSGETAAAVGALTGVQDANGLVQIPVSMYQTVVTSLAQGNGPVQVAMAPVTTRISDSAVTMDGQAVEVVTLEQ
Method in brief: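 Cells (HepG2, transient MRTU transfection) are exposed to compound for 24 h, then RNA isolated and reporter mRNA amplified and fluorescently labelled. Fragments are separated by capillary electrophoresis; signal change is fitted bidirectionally relative to DMSO.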

[14] = ATG_NFI_CIS: Attagene CIS-FACTORIAL HepG2 Assay for human Nuclear Factor I (NFI) (AID 2282989); details: HepG2 cis-regulatory reporter, NFI response element transcription; actives raise or lower the signal
Method in brief: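 Transient MRTU transfection of HepG2 → 24 h chemical dosing → total RNA, oligo(dT) RT → PCR, 6-FAM primer extension, HpaI cut → capillary electrophoresis. Endpoint fitted bidirectionally relative to DMSO.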

[15] = ATG_GAL4_TRANS: Attagene TRANS-FACTORIAL HepG2 Assay for GAL4 (Internal Marker) (AID 2282976; active means hit-call score of the fitted dose curve at least 0.9, where 1 is the maximum); details: HepG2 Attagene TRANS GAL4 internal marker reporter
Method in brief: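 HepG2 cells transiently transfected with multiplexed GAL4-UAS reporter constructs were dosed for 24 h. Reporter mRNA was measured by RT-PCR, 6-FAM primer extension, HpaI digestion and capillary electrophoresis, and gain of signal was fitted relative to DMSO.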

[16] = target: Bile acid receptor (Homo sapiens) (UniProt Q96RI1); test: ATG_FXR_TRANS: Attagene TRANS-FACTORIAL HepG2 Assay for Farnesoid X Receptor (FXR) (AID 2282979; active means hit-call score of the fitted dose curve at least 0.9, where 1 is the maximum;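 further: hits raise reporter mRNA above DMSO so AC50 marks FXR activation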); details: HepG2 Attagene TRANS FXR-GAL4 reporter transcription
Bile acid receptor (Homo sapiens), sequence (Q96RI1 whole entry, looked up, the tested form may be a part): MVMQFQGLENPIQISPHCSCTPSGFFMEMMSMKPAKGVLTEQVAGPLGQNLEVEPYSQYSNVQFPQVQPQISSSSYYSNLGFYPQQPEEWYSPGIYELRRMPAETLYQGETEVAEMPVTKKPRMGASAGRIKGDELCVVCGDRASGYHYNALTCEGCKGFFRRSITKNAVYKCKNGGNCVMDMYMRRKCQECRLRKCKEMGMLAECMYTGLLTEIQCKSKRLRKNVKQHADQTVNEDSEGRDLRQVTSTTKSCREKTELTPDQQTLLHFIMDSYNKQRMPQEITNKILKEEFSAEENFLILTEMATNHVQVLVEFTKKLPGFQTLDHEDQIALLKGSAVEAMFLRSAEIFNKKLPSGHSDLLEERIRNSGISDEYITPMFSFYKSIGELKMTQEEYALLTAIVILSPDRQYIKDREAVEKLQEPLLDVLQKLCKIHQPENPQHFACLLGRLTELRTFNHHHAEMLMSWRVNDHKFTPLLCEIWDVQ
Method in brief: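 HepG2 cells transiently transfected with reporter constructs in which a chimeric FXR-GAL4 protein drives a GAL4-UAS reporter; 24 h compound exposure. Reporter mRNA measured by RT-PCR, FAM labelling, HpaI digestion and capillary electrophoresis; gain-of-signal versus DMSO.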

[17] = target: Nuclear receptor subfamily 4 group A member 2 (Homo sapiens) (UniProt P43354); test: ATG_NURR1_TRANS: Attagene TRANS-FACTORIAL HepG2 Assay for human Nuclear Receptor Related Protein 1 (NURR1) (AID 2282985; active means hit-call score of the fitted dose curve at least 0.9, where 1 is the maximum); details: HepG2 Attagene TRANS reporter, mRNA readout
Nuclear receptor subfamily 4 group A member 2 (Homo sapiens), sequence (P43354 whole entry, looked up, the tested form may be a part): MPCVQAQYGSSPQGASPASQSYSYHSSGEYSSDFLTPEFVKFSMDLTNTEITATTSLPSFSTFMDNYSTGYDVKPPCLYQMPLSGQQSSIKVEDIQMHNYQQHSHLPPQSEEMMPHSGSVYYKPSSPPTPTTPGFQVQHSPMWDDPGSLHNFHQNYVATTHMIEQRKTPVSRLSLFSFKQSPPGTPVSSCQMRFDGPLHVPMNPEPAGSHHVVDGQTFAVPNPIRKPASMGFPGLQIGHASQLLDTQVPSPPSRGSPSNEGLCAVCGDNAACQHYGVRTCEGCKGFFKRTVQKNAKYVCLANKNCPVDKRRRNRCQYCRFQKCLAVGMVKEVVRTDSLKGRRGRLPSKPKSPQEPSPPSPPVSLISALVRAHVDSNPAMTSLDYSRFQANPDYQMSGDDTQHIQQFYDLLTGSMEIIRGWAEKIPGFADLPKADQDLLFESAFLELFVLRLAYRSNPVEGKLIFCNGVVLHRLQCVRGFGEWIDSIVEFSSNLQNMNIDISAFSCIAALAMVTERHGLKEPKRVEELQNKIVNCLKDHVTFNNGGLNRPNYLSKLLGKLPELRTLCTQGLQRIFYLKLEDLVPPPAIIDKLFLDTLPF
Method in brief: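 Measures transcriptional activation by an exogenous NR-Gal4 chimera in transfected HepG2 liver cells. After 24 h, reporter RNA is reverse-transcribed, amplified and resolved by capillary electrophoresis; DMSO defines baseline.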

Measured: AC50

ClC1=C(Cl)C(Cl)(Cl)C(Cl)=C1Cl
inactive: [1] | [2] | [6] | [7] | [8] | [9] | [10] | [11] | [12]
active: [1] 15 µM | [3] 14.7 µM and 7.29 µM | [4] 15.1 µM and 11.1 µM | [5] 13.4 µM and 7.05 µM | [12] 13.6 µM | [13] 14 µM and 9.06 µM | [14] 15.3 µM and 7.42 µM

C=C(C)C(=O)OCCC(F)(F)C(F)(F)C(F)(F)C(F)(F)C(F)(F)C(F)(F)F
active: [4] 38.4 µM and 49.2 µM
inactive: [1] | [2] | [3] | [5] | [15] | [6] | [16] | [8] | [11] | [12] | [13] | [14]

CC1=C(/C=C/C(C)=C/C=C/C(C)=C/C(=O)O)C(C)(C)CCC1
active: [3] 6.62 µM and 11.9 µM | [5] 44.3 µM and 8.86 µM | [17] 57.2 nM and 278 nM
inactive: [1] | [2] | [6] | [7] | [8] | [10] | [11] | [12] | [13] | [14]
